Screening data as filed in PubChem.
Only some compounds are listed: those with a hit (about 3.8% of all), similar ones and a draw of the others.
Mdm2 MdmX PPI: inhibitors of human Mdm2-MdmX association, primary screen, cell-based, luminescence, split luciferase, SaOS-2, uHTS; Protein Mdm4 (Homo sapiens) + E3 ubiquitin-protein ligase Mdm2 (Homo sapiens), …; SaOS-2 split-luciferase Mdm2/MdmX complementation; inhibition, % at 8 µM; 330,000 compounds, 3% hits;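 active = inhibition of at least 50% at 8 µM in the primary screen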
Target sequence (O15151 whole entry, looked up): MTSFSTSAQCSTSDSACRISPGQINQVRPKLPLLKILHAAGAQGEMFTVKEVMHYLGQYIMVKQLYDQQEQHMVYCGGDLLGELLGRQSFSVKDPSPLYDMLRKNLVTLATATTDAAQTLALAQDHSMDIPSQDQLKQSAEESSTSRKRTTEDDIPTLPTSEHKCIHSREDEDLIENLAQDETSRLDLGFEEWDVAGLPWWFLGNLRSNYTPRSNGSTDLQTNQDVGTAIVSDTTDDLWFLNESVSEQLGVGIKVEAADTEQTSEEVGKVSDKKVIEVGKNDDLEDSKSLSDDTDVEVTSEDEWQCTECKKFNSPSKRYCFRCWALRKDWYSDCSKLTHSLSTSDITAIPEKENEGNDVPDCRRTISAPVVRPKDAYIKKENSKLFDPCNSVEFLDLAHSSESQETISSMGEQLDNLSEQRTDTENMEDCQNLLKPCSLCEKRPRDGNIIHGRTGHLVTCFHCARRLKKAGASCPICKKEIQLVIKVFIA
Target sequence (Q00987 whole entry, looked up): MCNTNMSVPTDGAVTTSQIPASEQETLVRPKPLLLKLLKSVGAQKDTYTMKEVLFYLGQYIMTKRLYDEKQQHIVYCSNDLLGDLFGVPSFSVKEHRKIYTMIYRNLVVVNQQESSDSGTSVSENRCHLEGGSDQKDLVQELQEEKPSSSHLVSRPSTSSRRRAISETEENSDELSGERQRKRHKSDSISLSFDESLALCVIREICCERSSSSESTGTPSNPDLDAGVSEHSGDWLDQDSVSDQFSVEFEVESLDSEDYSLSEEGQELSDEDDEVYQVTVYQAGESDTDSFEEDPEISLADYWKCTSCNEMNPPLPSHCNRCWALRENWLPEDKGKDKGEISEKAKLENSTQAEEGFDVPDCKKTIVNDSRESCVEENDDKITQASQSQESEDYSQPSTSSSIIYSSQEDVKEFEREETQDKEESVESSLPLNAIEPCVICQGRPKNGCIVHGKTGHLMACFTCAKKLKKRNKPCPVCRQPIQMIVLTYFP
Jurkat NFkB inh: inhibitors of induced NF-kB luciferase reporter, primary screen, TCR NF-kB activation inhibitor project, cell-based, luminescence, uHTS. inhibition, % at 4 µM. 330,000 compounds, 0.53% hits. Jurkat, PMA/ionomycin-induced NF-kB luciferase reporter; in the data active = inhibition above about 50%
697 NFkB inh: inhibitors of PMA/ionomycin-induced NF-kB reporter, 697 cells, primary screen, B-cell NF-kB inhibitor project, cell-based, luminescence, uHTS. 697 B-cell NF-kB luciferase reporter, 16 h. inhibition, % at 4 µM. 330,000 compounds, 0.33% hits; in the data active = inhibition above about 35%
Gli-Sufu antag: Gli-Sufu pathway antagonists, primary screen, luciferase luminescence, Sufu-KO-LIGHT cells, uHTS; Sufu-KO-LIGHT fibroblasts, Gli luciferase reporter luminescence; inhibition, % at 5 µM; 340,000 compounds, 0.74% hits; AID 588413, 2011;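 active = inhibition above about 55%, limit read from the data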
Shn3 inh set2: reduction of Shn3 3'UTR firefly luciferase signal, primary screen, Schnurri-3 inhibitor project, cell-based, Clone20 osteoblasts, set 2; Clone20 osteoblast Shn3 3'UTR firefly luciferase, 24 h; inhibition, % at 12.5 µM; 360,000 compounds, 0.52% hits; AID 588674, 2011;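 active = mean inhibition of at least 75% with every replicate also reaching 75%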
Jurkat NFkB conf: PMA/ionomycin-induced NF-kB reporter inhibitors, Jurkat retest, confirmation, T-cell NF-kB inhibitor project, cell-based, luminescence, single concentration; shares compounds with Jurkat NFkB inh; Jurkat NF-kB luciferase, 16 h; inhibition, % at 4 µM; 2,700 compounds, 27% hits; AID 435020, 2010;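 active = inhibition reaching about 45% at 4 µM in either replicate, limit read from the data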
Numbers stand for hits; – = inactive; · = no result shown.

SMILES	Mdm2 MdmX PPI	Jurkat NFkB inh	697 NFkB inh	Gli-Sufu antag	Shn3 inh set2	Jurkat NFkB conf
CCc1nc2ccc(C(=O)NCc3ccc4c(c3)OCO4)cn2c1N(C)C(=O)Cc1ccccc1	·	·	·	·	–	·
Cc1cc(NC(=O)CN(C)C)c([N+](=O)[O-])cc1C	–	–	–	–	–	·
COC(=O)N/N=C(\C)c1ccc(C)c([N+](=O)[O-])c1	–	–	–	–	–	·
COc1ccc(NC(=S)N2CCC3CC2c2cc(-c4ccc5c(c4)OCO5)ccc23)c(OC)c1 (centres undefined)	·	·	·	·	–	·
Cc1ccc(-c2nn3c(C)nnc3c3ccccc23)cc1S(=O)(=O)NCc1ccccc1	–	–	–	–	–	·
COC(=O)c1cc(C(=O)OCC(=O)NC(=O)c2ccccc2)cc([N+](=O)[O-])c1	–	–	–	–	–	·
COc1ccc(N(C(=O)CNC(=O)c2cccs2)C(C(=O)NC2CCCC2)c2ccncc2)cc1 (centres undefined)	–	–	–	–	–	·
CC(=O)O[C@H]1C(=O)[C@@]2(C)C([C@H](OC(=O)c3ccccc3)[C@]3(O)C[C@H](OC(=O)[C@H](O)[C@@H](NC(=O)c4ccccc4)c4ccccc4)C(C)=C1C3(C)C)[C@]1(OC(C)=O)CO[C@@H]1C[C@H]2O (some centres undefined)	–	67	–	–	–	70
COc1ccc(NC(=O)CN(C)C(=O)CCCNC(=O)c2ccc(Cl)cc2)cc1	–	–	–	–	–	·
CCOC(=O)C1CCCN(C(=O)c2cc3c(-c4cccc(OC)c4)nn(C)c3s2)C1 (centres undefined)	–	55.1	–	–	–	–
O=C(NC1CCCC1)C(c1ccccn1)N(C(=O)c1csnn1)c1ccc(F)cc1 (centres undefined)	–	–	–	–	–	·
O=C(Nc1cccc(S(=O)(=O)N2CCCC2)c1)c1ccc(Cl)nc1	–	63	–	–	–	–
Cc1ccsc1C(=O)Nc1cc(Cl)ccc1-n1cncn1	·	·	·	–	–	·
COc1ccc2oc(C(=O)Nc3ccccn3)c(C)c2c1	–	–	–	–	–	–
Cc1ccc(NC(=O)CCC(=O)NNC(=O)c2ccccc2[N+](=O)[O-])c(C)c1	–	–	–	–	–	·
C[n+]1c(-c2ccccc2)cc2c(=Cc3ccc([N+](=O)[O-])cc3)c3ccccc3n21	·	·	·	–	–	·
COc1ccc(NC(=O)c2nnn(CC(=O)Nc3ccc4c(c3)OCO4)c2N)cc1OC	–	–	–	–	–	·
COc1cc(C(=O)N2CCN(c3cccc(C)c3C)CC2)cc(OC)c1OC	–	63	–	–	–	–
N#C/C(=N\Nc1ccc(F)cc1)C(=O)C1CC1	–	–	–	–	–	·
Cc1noc(C)c1COc1cccc(C(=O)Nc2ccc(Br)cc2F)c1	–	61.3	–	–	–	–
CCOc1ccc(N(CC(=O)NCc2ccccc2)C(=O)Cn2nnc(-c3ccc(C)o3)n2)cc1	–	–	–	–	–	·
Cn1nccc1NC(=O)COCC(=O)O	–	–	–	–	–	·
CC(=O)O[C@H]1C(=O)[C@]2(C)[C@H]([C@H](OC(=O)c3ccccc3)[C@]3(O)C[C@H](OC(=O)[C@H](O)[C@@H](NC(=O)c4ccccc4)c4ccccc4)C(C)=C1C3(C)C)[C@]1(OC(C)=O)CO[C@@H]1C[C@@H]2O	–	71	–	–	–	65
Cc1noc(C)c1COc1cccc(C(=O)OC(C)C(=O)Nc2ccc3c(c2)OCO3)c1 (centres undefined)	–	58.0	–	–	–	–
CN(CCO)c1ccc(C=NNc2ccc([N+](=O)[O-])cc2S(=O)(=O)Nc2ccccc2C(=O)O)cc1	–	–	–	–	–	·
COc1ccc(S(=O)(=O)n2nc(OCc3cccs3)cc2N)cc1	–	–	–	–	–	·
O=C1/C(=C/c2ccccc2)CCc2ccc(Cl)nc21	·	·	·	–	–	·
Cn1ncc2c(N3CCN(c4ccccc4F)CC3)ncnc21	–	–	–	–	–	·
Cc1ccc(Nc2nc(-c3ccc(O)c(O)c3)cs2)nc1	–	53	–	64	·	–
COC(C(=O)N/N=C(\C)c1ccc(C(C)(C)C)cc1)c1ccccc1 (centres undefined)	–	–	–	–	–	·
